Here are results for 23 compounds from PubChem BioAssay (Tox21).

Unmarked numbers belong to inactive results. Inconclusive results are not listed. Active and inactive are the calls of the source. Unless noted, the call rests on the fitted dose curve.

Assay [1] in a line: qHTS assay to identify small molecule antagonists of the estrogen related receptor signaling pathway with the pleiotropic PPARgamma coactivator (PGC) from Tox21 10K library (AID 1224841; call rule not given here; further: actives are mostly falling curves and most rising ones were filed inactive; nearly all actives have a fitted effect of over 50% in size; further: potency means the concentration at half of the fitted maximal effect). The method in brief:
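qHTS antagonist format: PGC/ERR cells, 2k/well, compound in DMSO by pin transfer after 6 h attachment, 18 h treatment at 37 C, One-Glo luminescence read at 30 min.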

Assay [2] in a line: qHTS assay to identify small molecule agonists of the estrogen related receptor signaling pathway with the pleiotropic PPARgamma coactivator (PGC) from Tox21 10K library (AID 1224842; active means well fitted curve in the direction sought with a large enough effect in the repeat runs; an effect the other way counts as inactive or inconclusive; further: nearly all actives have a fitted effect of over 15% in size; further: potency means the concentration at half of the fitted maximal effect). The method in brief:
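Luminescence from One-Glo (30 min, room temperature) measured after PGC/ERR cells had 18 h at 37 C with pinned compound (23 nL in DMSO). Cells had been seeded at 2,000 per well and pre-incubated 6 h.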
For orientation: qHTS replaces the single test concentration by a dilution series.

Assay [3] concerns the target Thyrotropin receptor (Homo sapiens) (UniProt P16473). The assay can be described thus: qHTS assay to identify small molecule agonists of the thyroid stimulating hormone receptor (TSHR) signaling pathway (AID 1224843). Further: nearly all actives have a fitted effect of over 45% in size. In short, it runs like this:
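HEK293 cells stably bearing the thyrotropin receptor were plated at 800 cells/well and challenged with compound (30 min, RT). Accumulated cAMP was quantified via cAMP-d2 competing for cryptate-tagged antibody.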

A short description of assay [4]: qHTS assay to identify small molecule agonists of the hypoxia (HIF-1) signaling pathway - cell viability counter screen (AID 1224844). Further: nearly all actives have a fitted effect of over 50% in size. In short, it runs like this: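 Cells (HRE-bla ME-180, 2,000 per well) sat 5 hrs at 37C, got compound for 17 hrs, were read for CCF4-AM FRET, and were finally lysed with CellTiter-Glo for a 30 min room-temperature luminescence read.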

Assay [5] can be described thus: qHTS assay to identify small molecule agonists of H2AX (AID 1224845; active means well fitted activation curve with a large enough effect in the signal ratio in the repeat runs, not every such curve was filed as active; the % refers to the signal ratio). In short, it runs like this: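 Phospho-H2AX Ser139 measured by HTRF (ex 320 nm; em 665 and 620 nm) after 24 hr antibody incubation. Compounds, 15 concentrations, 0.76% DMSO, were applied to CHO-K1 cells for 3hr at 37C before lysis.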
Assay [6] can be described thus: qHTS assay to identify small molecule agonists of the hypoxia (HIF-1) signaling pathway (AID 1224846; active means well fitted activation curve with a large enough effect in the signal ratio in the repeat runs, not every such curve was filed as active; the % refers to the signal ratio). In short, it runs like this: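 A low-serum medium (0.5% dialyzed FBS) holding 2,000 HRE-bla ME-180 cells per well is preincubated for 5 hrs, dosed with compounds by pintool, and kept a further 17 hrs at 37C, 5% CO2 before CCF4-AM FRET detection of beta-lactamase.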

Assay [7] in a line: qHTS assay to identify small molecule agonists of H2AX - cell viability counter screen (AID 1224847). Further: top concentration of the series differs between compounds; nearly all actives have a fitted effect of over 30% in size. In short, it runs like this:
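Cytotoxicity counter screen in wild-type CHO-K1 cells: a 3 hr compound treatment at 37C across 15 concentrations, followed by CellTiter-Glo luminescence to gauge viable cells.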

The nature of assay [8]: qHTS assay to identify small molecule antagonists of the estrogen related receptor (ERR) signaling pathway from Tox21 library (AID 1224848; active means well fitted curve in the direction sought with a large enough effect in the repeat runs; an effect the other way counts as inactive or inconclusive; further: nearly all actives have a fitted effect of over 50% in size). In short, it runs like this: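 Reading was by luminescence 30 min after ONE-Glo addition. Before that, ERR cells at 2,000 per well had rested 6 h at 37 C/5% CO2 and then received pin-tooled compounds in DMSO for 18 h at 37 C.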
Assay [9] is described as follows: qHTS assay to identify small molecule agonists of the estrogen related receptor (ERR) signaling pathway from Tox21 library (AID 1224849). Further: nearly all actives have a fitted effect of over 15% in size. The conditions noted are these: ERR reporter cell line, ONE-Glo luciferase, 18 h; at 92.4 µM (top of the series) unless noted. In short, it runs like this: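 Screening used an NTP-provided ERR luciferase cell line. Compounds in DMSO were added 6 h after seeding and left 18 h at 37 C before a 30 min ONE-Glo step and luminescence reading.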

A short description of assay [10]: qHTS RealTime-Glo MT Cell Viability Assay in HepG2 cells - 24 hour (AID 1224867; active means well fitted curve in the direction sought with a large enough effect in the repeat runs; an effect the other way counts as inactive or inconclusive; further: nearly all actives have a fitted effect of over 50% in size). In short, it runs like this:
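Tox21 10K library screened in qHTS format on HepG2 cells carrying RealTime-Glo reagents. Compounds were added after a 5 h preincubation, and the luminescent signal from continuous culture was measured repeatedly during 40 h treatment.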
On the % scale 0 is the no-effect control and ±100 the full control effect.

Chain of Thyrotropin receptor (Homo sapiens) (P16473 whole entry, looked up): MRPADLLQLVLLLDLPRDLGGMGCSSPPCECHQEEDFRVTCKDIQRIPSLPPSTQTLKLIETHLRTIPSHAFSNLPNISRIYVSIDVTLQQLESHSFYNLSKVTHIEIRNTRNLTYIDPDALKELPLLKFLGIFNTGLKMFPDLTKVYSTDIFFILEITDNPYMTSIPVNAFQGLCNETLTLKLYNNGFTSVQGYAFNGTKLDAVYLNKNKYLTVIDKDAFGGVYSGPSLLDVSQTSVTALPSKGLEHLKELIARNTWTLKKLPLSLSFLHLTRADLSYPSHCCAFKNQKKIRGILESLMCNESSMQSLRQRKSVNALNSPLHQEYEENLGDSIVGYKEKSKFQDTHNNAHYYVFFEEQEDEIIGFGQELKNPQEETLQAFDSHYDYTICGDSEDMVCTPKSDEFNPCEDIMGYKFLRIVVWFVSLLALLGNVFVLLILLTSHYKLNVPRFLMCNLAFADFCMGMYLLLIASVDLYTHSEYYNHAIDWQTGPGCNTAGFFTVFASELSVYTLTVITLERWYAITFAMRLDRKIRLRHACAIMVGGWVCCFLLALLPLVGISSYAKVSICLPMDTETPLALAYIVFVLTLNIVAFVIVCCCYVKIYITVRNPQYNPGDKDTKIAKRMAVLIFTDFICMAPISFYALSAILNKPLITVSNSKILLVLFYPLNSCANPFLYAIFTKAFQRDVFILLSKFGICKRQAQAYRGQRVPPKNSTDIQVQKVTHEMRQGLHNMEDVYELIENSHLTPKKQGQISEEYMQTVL

With `CCCCCCCCCCCC(C)=O`, the Potency entry in [1], in assay [2] and in assay [3] was “inactive” each time. In addition, the compound was classed as inactive in assay [4], in assay [5], in assay [6], in assay [7], in assay [8] and in assay [10]. In addition, in [9], the activity change, positive = activation is -0.269%.
`O=C1Nc2ccccc2C1=O`: in assay [1], the Potency was 13.6 µM (active). Moreover, the Potency result in assay [2] and in assay [3] was “inactive” in each case. The compound was called inactive in assay [5], in assay [6], in assay [7], in assay [8] and in assay [10]. For the same compound, the activity change, positive = activation in [9] was -1.92%.
Consider `C[n+]1ccccc1/C=N/O`, for which the Potency result in assay [1], in assay [2] and in assay [3] was “inactive” in each case. In addition, the compound was called inactive in [4], in assay [7], in assay [8] and in [10]. The activity change, positive = activation in [9] is 0.0992% [at 42.5 µM].
Consider `CC[C@@]1(c2ccccc2)NC(=O)N(C)C1=O`, for which the Potency entry in [1], in assay [2] and in [3] was “inactive” each time. The compound was classed as inactive in assay [4], in [5], in assay [7] and in [8]. In addition, the activity change, positive = activation in assay [9] was 3.28% [at 42.5 µM].
For `CC(=O)c1ccc2ccc3ccccc3c2c1`, the Potency result in assay [1], in assay [2] and in assay [3] was “inactive” throughout. Besides, the compound was classed as inactive in assay [4], in assay [6], in assay [8] and in assay [10]. Moreover, the activity change, positive = activation in [9] was 8.72%.
Turning to `N=C(N)N`, the Potency result in assay [1], in assay [2] and in assay [3] was “inactive” throughout. For the same compound, the compound was classed as inactive in [4], in assay [5], in assay [6], in assay [7], in assay [8] and in [10]. Further, in assay [9], the activity change, positive = activation was 0.947% [at 42.5 µM].
`CC(C)OC(=O)C(C(=O)OC(C)C)=C1SC=CS1`: the Potency result in assay [1], in assay [2] and in assay [3] was “inactive” throughout. Moreover, the compound was called inactive in assay [4], in [5], in [6] and in assay [10]. Moreover, the activity change, positive = activation in assay [9] was -19.5% [at 42.5 µM].
As for `Cc1nnc(C(=O)NC(C)(C)c2nc(C(=O)NCc3ccc(F)cc3)c(O)c(=O)n2C)o1`, the Potency entry in [1], in assay [2] and in assay [3] was “inactive” each time. In addition, the compound was called inactive in assay [4], in assay [5], in assay [6], in assay [7], in [8] and in [10]. Also, the activity change, positive = activation in [9] was 9.04% [at 42.5 µM].
With `N[C@H]1C(O)O[C@H](CO)[C@@H](O)[C@@H]1O` (stereo not given in full), the Potency entry in [1], in assay [2] and in assay [3] was “inactive” each time. Further, the compound was classed as inactive in assay [5], in assay [6], in assay [7], in assay [8] and in assay [10]. Besides, the activity change, positive = activation in assay [9] is 3.25% [at 42.5 µM].
As to `CCCCCCCCOCCC#N`, the Potency entry in assay [1], in assay [2] and in [3] was “inactive” each time. For the same compound, the compound was called inactive in assay [4], in assay [5], in assay [6], in assay [7] and in [8]. Moreover, the activity change, positive = activation in [9] was 3%.
As to `COc1cnc(NS(=O)(=O)c2ccc(N)cc2)nc1`, the Potency entry in assay [1], in assay [2] and in assay [3] was “inactive” throughout. In addition, the compound was called inactive in assay [5], in [6], in assay [7], in [8] and in assay [10]. In addition, the activity change, positive = activation in assay [9] was 4.16% [at 42.5 µM].
In the case of `CC(=O)SC[C@@H](C)C(=O)N1CCC[C@H]1C(=O)N[C@@H](Cc1ccccc1)C(=O)O`, the Potency entry in [1], in assay [2] and in [3] was “inactive” each time. Further, the result in assay [4], in [5], in assay [6], in assay [7], in [8] and in assay [10] was inactive. Also, the activity change, positive = activation in assay [9] was 7.31% [at 42.5 µM].
As to `C=COCCCCO`, the Potency entry in assay [1], in assay [2] and in [3] was “inactive” throughout. Besides, the compound was called inactive in assay [4], in assay [6] and in assay [7]. Also, in [9], the activity change, positive = activation was -29.3%.
With `Cc1ccc(N)nc1`, the Potency entry in assay [1], in assay [2] and in assay [3] was “inactive” in each case. Also, the outcome in assay [4], in [5], in assay [6], in assay [7], in assay [8] and in assay [10] was inactive. For the same compound, in assay [9], the activity change, positive = activation was 3.66%.
Consider `CCCCOCCCC`, for which the Potency result in assay [1], in [2] and in assay [3] was “inactive” in each case. The compound was classed as inactive in assay [4], in [5], in [6], in assay [7], in assay [8] and in [10]. The activity change, positive = activation in [9] was 4.99%.
Turning to `CC/C=C\CCOC(=O)c1ccccc1`, the Potency result in assay [1], in assay [2] and in assay [3] was “inactive” throughout. The call in [4], in [6], in [7] and in assay [8] was inactive. Besides, the activity change, positive = activation in assay [9] was 5.28%.
With `C=CC(=O)CC`, the Potency entry in assay [1], in assay [2] and in assay [3] was “inactive” in each case. The compound was classed as inactive in assay [4], in assay [5], in assay [6], in assay [7], in assay [8] and in [10]. The activity change, positive = activation in [9] is -1.79%.
Take `O=C(O)CCCCCCCCCC(=O)O`: the Potency result in assay [1], in assay [2] and in [3] was “inactive” in each case. Further, the result in assay [4], in assay [5], in assay [6], in assay [7], in assay [8] and in assay [10] was inactive. Further, the activity change, positive = activation in assay [9] is 3.45%.
As to `CC(=O)SCC(CC(=O)c1ccc(C)cc1)C(=O)O` (stereo not given), the Potency entry in assay [1], in assay [2] and in [3] was “inactive” in each case. The call in assay [4], in assay [5], in [6], in assay [7] and in assay [8] was inactive. For the same compound, the activity change, positive = activation in assay [9] was 8.89% [at 42.5 µM].
Consider `COC(=O)/C=C(\C)CCC=C(C)C`, for which the Potency result in assay [1], in assay [2] and in [3] was “inactive” in each case. Also, the outcome in [4], in assay [5], in [6], in assay [7], in assay [8] and in assay [10] was inactive. For the same compound, in assay [9], the activity change, positive = activation was 1.22%.
Regarding `COc1ccc2cc(CCC(C)=O)ccc2c1`, the Potency result in assay [1] and in [3] was “inactive” in each case. In assay [2], the Potency is 13.3 µM (active). In addition, the result in [4], in assay [5], in assay [7], in assay [8] and in assay [10] was inactive. In addition, the activity change, positive = activation in [9] was 114% [at 42.5 µM] (active).
For `CCC(C)(C)C`, the Potency result in assay [1], in [2] and in assay [3] was “inactive” in each case. Moreover, the outcome in assay [4], in [6], in assay [7], in assay [8] and in [10] was inactive. Besides, the activity change, positive = activation in assay [9] was -3.65%.
`NC(=O)CC[C@@H](N)C(=O)O`: the Potency result in assay [1], in assay [2] and in assay [3] was “inactive” throughout. Besides, the result in [4], in assay [5], in assay [6], in assay [7], in assay [8] and in assay [10] was inactive. Also, the activity change, positive = activation in assay [9] was 1.56% [at 42.5 µM].
